Laboratory results as given in ChEMBL document CHEMBL3988442, “University of Dundee, Small-Polar-MMV Screening Library” (2021).
Hit rate of the full screen: of about 48,000 compounds, about 13,000 (27%) showed an effect of 50% or more. Some of the results follow.

The molecules below were run on Wolbachia pipientis (assay: Anti-Wolbachia Cell-Based Screen). Conditions: 5 µM.
Type: functional
Set-up: scale not given: in the data most compounds retested in dose-response had high values

Row | Structure (SMILES) | Percent Effect [%]
1 | c1ccc(SCCN2CCN(CCn3cncn3)CC2)cc1 | 8.727
2 | Cc1noc(C)c1CC(=O)N1CCCC(c2noc(C(C)C)n2)C1 (stereo not drawn) | -25.9
3 | CCCN(Cc1cnn(C)c1)S(=O)(=O)c1cc(C)cc(F)c1 | 91.35
4 | Cc1cnccc1CN1C[C@@H](O)[C@H](Oc2cccc(F)c2)C1 | -1.659
5 | Cc1ccccc1CN1CCN(C(=O)c2ccn(C(C)(C)C)c2)CC1 | 106.5
6 | CN(c1ccccc1)S(=O)(=O)c1cc2c(c(C(=O)O)c1)OCCO2 | 4.597
7 | COc1ccccc1OCC(=O)NS(=O)(=O)c1ccc(Cl)s1 | 123.5
8 | CC(C)S(=O)(=O)N1CCCC(c2nnc(Cn3ccnc3)n2C)C1 (stereo not drawn) | -6.159
9 | Cc1noc(C)c1C(=O)N1CCCC(c2c(C)c(=O)nc3n2CCC3)C1 (stereo not drawn) | 87.08
10 | O=C(CN1CCOC1=O)N1CC[C@@H](c2ccc3ccccc3c2)[C@H](O)C1 | 1.475
11 | Cn1cnnc1Sc1ccc(NC(=O)C2CC2)cc1Cl | -0.08341
12 | Cn1cc(CN2CC[C@@H]3[C@@H](CCC(=O)N3CC3CCNCC3)C2)cn1 | -8.948
13 | Cc1ccc([C@@H]2CN(S(=O)(=O)N(C)C)C[C@H]2N(C)C)cc1 | 0.6697
14 | O=C(Cc1ccsc1)NC1CCc2c(ccc(=O)n2CC2CC2)C1 (stereo not drawn) | -22.09
15 | CC(C)Cc1nc(OCC(N)=O)c(C#N)c2c1CCC2 | 34.66
16 | CC(=O)Nc1cccc([C@H]2C[C@@H](NC(C)=O)CCO2)c1 | 88.4
17 | CN(C)C(=O)Cn1c2c(ccc1=O)CC(NCc1cccnc1)CC2 (stereo not drawn) | -16.54
18 | CNc1nc(C2CCCN2C(C)=O)nc2c1CN(C1CCCC1)CC2 (stereo not drawn) | 121.2
19 | Cn1c(CN2CCC(O)CC2)nnc1C1CCCN(c2ccncc2)C1 (stereo not drawn) | -3.015
20 | CC(C#N)CNC(=O)Nc1ccc(-c2ccc[nH]2)cc1 (stereo not drawn) | -13.54
21 | Cn1cnnc1CNC(=O)C1CCCN(Cc2ccccc2)C1 (stereo not drawn) | -10.08
22 | CNS(=O)(=O)c1cccc(CNCc2ccsc2)c1 | 4.811
23 | CS(=O)(=O)N[C@@H]1COC[C@@H]2CN(Cc3ccco3)C[C@@H]21 | 121.7
24 | CN(C1CCN(c2ccccn2)CC1)S(=O)(=O)N1CCOCC1 | 4.035
25 | N#CC1(NC(=O)CNCCn2cccn2)CCCCC1 | 0.8723

Row | Structure (SMILES) | Percent Effect [%]
26 | CCOCC(=O)Nc1nccn1Cc1ccc(Br)cc1 | -3.698
27 | CC(C)N(Cc1ccc(C#N)cc1)Cc1nnsc1Cl | -0.2197
28 | CC(=O)c1cc(CN2CCCCC2c2nc3cc(F)ccc3[nH]2)cs1 (stereo not drawn) | -8.075
29 | Cc1nnc(N2CCC(CS(N)(=O)=O)CC2)c(C#N)c1C | -8.566
30 | CCc1nnc2n1CCN(C(=O)c1csc(-c3cnn(C)c3)n1)C2 | -10.57
31 | c1ccc(NCc2cccc(OCCN3CCOCC3)c2)nc1 | 9.722
32 | CC1c2ncc(Cn3cncn3)n2CCN1C(=O)c1ccsc1 (stereo not drawn) | 106
33 | CC(C)(C)c1nc(CN2CCCC(Cn3cncn3)C2)no1 (stereo not drawn) | 114.7
34 | CC(C)CCC1=NC2(CCN(C(=O)CN3CCCC3=O)CC2)C(=O)N1 | 0.2617
35 | COc1ccc(C(=O)N2CCCCC2Cn2cccn2)c(F)c1 (stereo not drawn) | 4.231
36 | O=C1O[C@@H]2CN(Cc3ccncc3)C[C@@H]2N1CCCN1CCOCC1 | -10.63
37 | CCN1CCN(C)C(=O)C12CCN(Cc1ccsc1)CC2.O=C(O)C(F)(F)F | -27.74
38 | COc1cccc(NC(=O)c2nc3ccccc3n(C)c2=O)c1 | 124.2
39 | O=C(O)c1ccc(CCNC(=O)C2(c3ccccc3)CC2)cc1 | 2.318
40 | COc1ccc(S(N)(=O)=O)cc1C(=O)N(C)Cc1cc(C)on1 | 5.855
41 | Cc1cc(-c2ccc(=O)n(C3CCN(S(C)(=O)=O)CC3)n2)c(C)o1 | 123.5
42 | Cc1cc2n(n1)CC(CNCCNC(=O)c1ccc(F)cc1)CN2 (stereo not drawn) | -2.749
43 | CC(C)OCCC(=O)N(C)c1ccc(F)c(Cl)c1 | 3.103
44 | COCC1CN(Cc2ccc(F)cc2)Cc2nnn(CC3CC3)c21.O=C(O)C(F)(F)F (stereo not drawn) | -1.939
45 | CC(C)C1CN(C(=O)c2cc(=O)[nH]c(=O)[nH]2)CCC(=O)N1CC1CC1 (stereo not drawn) | 7.498
46 | CO[C@H]1CCN(Cc2cccc(C)n2)[C@@H]2CN(Cc3cccnc3)C[C@H]12.O=C(O)C(F)(F)F.O=C(O)C(F)(F)F.O=C(O)C(F)(F)F.O=C(O)C(F)(F)F | -9.589
47 | O=C(NCCN1CCOCC1)c1ccn(-c2ccccc2F)n1 | 7.854
48 | O=S(=O)(NC(CO)Cc1c[nH]c2ccccc12)c1cncc(F)c1 (stereo not drawn) | 0.282
49 | O=C1N(c2ccsc2)CCC12CCCN(c1ncc(F)cn1)C2 (stereo not drawn) | 91.96
50 | NC(=O)c1cc(C2CCCN(CCCOc3ccccc3)C2)n[nH]1 (stereo not drawn) | -3.314

Row | Structure (SMILES) | Percent Effect [%]
51 | CC(Oc1ccccc1C(F)(F)F)C(=O)NCC(N)=O (stereo not drawn) | -1.247
52 | COc1c(CNCc2cccc(CN(C)C)c2)c(C)nn1C.Cl | -1.675
53 | CC(C)OCCCNC(=O)CSc1nnc(OC(C)C)s1 | -7.044
54 | C=C(C)CN1CCCC1c1nc(Cc2ccc(F)cc2)no1 (stereo not drawn) | 3.064
55 | COc1ccc(-n2ccc(C(=O)NCCN3CCCCC3)n2)cc1 | 102.6
56 | COc1cc2c(cc1-c1nc3c(cnn3C)[nH]1)OCO2 | 9.432
57 | C[C@H]1CN(c2ccccn2)C[C@@]12CCN(c1cccnc1)C2=O.O=C(O)C(F)(F)F.O=C(O)C(F)(F)F | 96.67
58 | CC(=O)c1cccc(NC(=O)C2CN(S(=O)(=O)C3CC3)C2)c1 | 8.617
59 | COC(=O)CN(Cc1ccccc1C)C(=O)C1CCC1 | 9.342
60 | CC(C)c1nc(C2CCCN2Cc2ccccc2C#N)no1 (stereo not drawn) | 6.567
61 | Cc1ccc(-c2cnnc(NCC3CCOCC3)n2)o1 | -4.072
62 | Cc1ccc(OCC(C)NS(C)(=O)=O)cc1 (stereo not drawn) | 1.319
63 | NC(=O)c1cnc(NC2CC2)nc1CCNC(=O)Cc1ccccc1 | 131.4
64 | O=C(N1CCCC1)N1CCOCC2(C1)CN(c1ccccc1)C(=O)CO2 (stereo not drawn) | 96.63
65 | CCC(C)NC(=O)c1cncc(Br)c1 (stereo not drawn) | 12.99
66 | COC(=O)c1ccc(N2CCN(C(=O)C3CC3)C(C)C2)cc1 (stereo not drawn) | -9.327
67 | O=C(O)C(F)(F)F.O=C(c1cocn1)N1C[C@@H]2CN(CC3CC3)CCO[C@@H]2C1 | 1.689
68 | CC(CC#N)N(C)Cc1ccc(F)cc1F (stereo not drawn) | -4.017
69 | COc1ccccc1C(=O)N1CCCC1c1ncc2c(n1)CCNC2.Cl (stereo not drawn) | 126.5
70 | COc1ccccc1CN(Cc1cccnc1)Cc1nccs1 | -55.96
71 | COc1c(C2CCCN2c2ncnc3c2CCC3)c(C)nn1C (stereo not drawn) | -10.62
72 | CCSCCC(=O)N1CCc2[nH]nc(COc3ccccc3)c2C1 | 89.78
73 | O=C(NCCCNC(=O)c1cccc(O)c1)Nc1ccc(Cl)cc1 | 112
74 | CN(CCO)Cc1nnc(C2CCN(C3CCCCC3)CC2)n1C | 6.504
75 | Cc1ncccc1-c1cc2cccnc2n1CCCNC(=O)C(C)(C)C.Cl | 83.99

Row | Structure (SMILES) | Percent Effect [%]
76 | N#Cc1cccc(CNC(=O)C2=NN(c3ccccc3)C(=O)CN2)c1 | -6.333
77 | Cc1ccn(CCNc2ncnc3c2CCN(Cc2ncc[nH]2)CC3)n1 | 5.519
78 | CCc1c(C(=O)O)nnn1-c1cc(C)ccc1C | 72.77
79 | CCn1ncc2c1C(COCC1CC1)CN(C(=O)c1cccs1)C2 (stereo not drawn) | 2.096
80 | CCC[C@H]1CN(Cc2cncn2C)C[C@@H]1NC(=O)C1(COC)CCC1 | -8.158
81 | Cc1ccc(S(=O)(=O)N2CC[C@@H]3C[C@H](NC(=O)c4[nH]ncc4Br)[C@@H]32)cc1 | 95.45
82 | COc1cc(N2C[C@@H]3COC[C@@H](Cc4nnc(C)o4)[C@@H]3C2)ncn1 | 80.24
83 | COc1ccsc1C(=O)N1CCCC(n2nc(C)nc2C)C1 (stereo not drawn) | -12.01
84 | CC(=O)N1CCC(n2nccc2-c2cnc(N(C)CCO)nc2)CC1 | 107.1
85 | Cc1nc(N2CCN(S(C)(=O)=O)CC2)cc(-n2cnc(C)c2C)n1 | -12.66
86 | CCOCC1CN(C(=O)COc2ccccc2)Cc2cn(C)nc21 (stereo not drawn) | -5.674
87 | COCCCN1CCC(CNc2nccc(-c3cnn(C)c3)n2)C1 (stereo not drawn) | 0.7819
88 | CN(C)C[C@H]1CC[C@@H](Cc2ccc3c(cnn3C)c2)O1 | 15.72
89 | COCC1CN(c2ccc3c(Cl)ccnc3c2F)CCO1 (stereo not drawn) | -23.97
90 | O=C(O)Cc1cccc(-n2ccnc2-c2ccc(Cl)s2)c1 | 1.594
91 | CC(C)C1CN(S(=O)(=O)C2CC2)CCCN1Cc1ccc(F)cc1 (stereo not drawn) | -0.9864
92 | CC(CNC(=O)c1cccc(-n2cccn2)n1)Cn1ccnc1 (stereo not drawn) | -7.743
93 | OCCN(Cc1cccnc1)c1ccc(Cl)cn1 | -7.592
94 | CN(C)C[C@@H]1CN(C(=O)Cc2cccc(O)c2)C[C@@H]1CO | -7.089
95 | O=C1CC2(CCN(Cc3ccoc3)CC2)CN1Cc1cc(F)cc(F)c1 | 87.88
96 | Cc1cnc(C)c(N2CCN(Cc3ccc(C)c(C)c3)CC2)n1 | -24.43
97 | CN(CC(=O)N1CCC(Oc2ccccc2)CC1)c1cnccn1 | -0.02384
98 | CCCS(=O)(=O)NCc1cccnc1OCc1ccccc1 | 9.301
